From PubChem BioAssay (Tox21)
A number with no mark means an inactive call. Calls of active or inactive are those of the source. Calls come from the whole dose curve; as a rule, active = well fitted curve in the direction sought with a large enough effect in the repeat runs; inconclusive = weak or mixed curves; inactive = flat fitted curve, though single readings scatter.

Assay: qHTS assay to test for compound auto fluorescence at 460 nm (blue) in HepG2 cell free culture (AID 720685)
Conditions: Cell-free culture medium, blue autofluorescence 405/460 nm; series mostly up to 91.3 µM; fluorescence, % of fluorescent control: at the top concentration
Source text: U.S. Tox21 Program National Center for Advancing Translational Sciences [NCATS] NIH Chemical Genomics Center [NCGC] U.S. Environmental Protection Agency [EPA] National Institutes of Environmental Health Sciences [NIEHS] National Toxicology Program [NTP] U.S. Food and Drug Administration [FDA] Tox21 Assay Overview: Compound auto fluorescence often interferes with screening of the compound library against various biological targets and signaling pathways. Some of these compounds may have fluorophoric properties. Such properties may interfere with the assay outputs resulting in false positives and/or negatives. To decrease such complications and ensure the compound activities are relevant in terms of biological response, the Tox21 10K compound library was screened for auto fluorescence. From the fluorophores used as reporter signals in our screening assays, the auto fluorescence equivalencies of compounds against three fluorophores have been evaluated: Triamterene, Fluorescein and Rose Bengal sodium for blue, green and red fluorescence, respectively. The fluorescence intensities were measured using Excitation/Emission wavelengths at 405/460nm, 485/535nm and 540/590nm for blue, green and red labels, respectively. This assay includes the blue fluorescence data.
Tox21 Assay Protocol Summary: 5 uL of culture medium (MEM containing 10% FBS) per well was dispensed into black wall/clear bottom 1536-well plates using a Multidrop Combi Dispenser (ThermoFisher Scientific, Waltham, MA). After 23 nL compound or DMSO vehicle was transferred into assay plate by a pintool work station (Kalypsys, San Diego, CA), fluorescence intensities in the assay plates were measured by an Envision (PerkinElmer, Shelton, CT) plate reader using three labels for measuring blue, green and red fluorescence at […] 460, 535 and 590nm respectively.
% is set by controls: 0 for no effect and ±100 for the full control effect.

| SMILES | fluorescence, % of fluorescent control | outcome |
| --- | --- | --- |
| Oc1ccccc1F | 0.0114% | – |
| OCc1c2ccccc2cc2ccccc12 | 1.06% | – |
| COc1cc2c(cc1N)oc1ccccc12 | -0.0154% [at 95.7 µM] | – |
| CC(C)=CCCC(C)CCOC=O (stereo not given) | -0.0727% | – |
| CCCCC(=O)O[C@]1(C(=O)CO)[C@H](C)C[C@H]2[C@@H]3CCC4=CC(=O)C=C[C@]4(C)[C@@]3(F)[C@@H](O)C[C@@]21C | -0.0152% [at 46 µM] | – |
| Cc1ccc(C(C)C)cc1O | 0.0555% | – |
| CCN(O)CC | -0.119% | – |
| CC(C)(CO)[C@@H](O)C(=O)NCCC(=O)O | – | inactive |
| CC(=O)N[C@@H](CC(C)C)C(=O)O | -0.0954% [at 46 µM] | – |
| CCCCCCCCc1ccc(S(=O)(=O)O)cc1 | 0.0897% | – |
| Nc1cccc(S(=O)(=O)O)c1 | 0.539% | – |
| CCC(=O)O[C@]1(C(=O)SCF)[C@H](C)C[C@H]2[C@@H]3C[C@H](F)C4=CC(=O)C=C[C@]4(C)[C@@]3(F)[C@@H](O)C[C@@]21C | 0.0563% [at 18.6 µM] | – |
| CC(=O)Oc1cc(C(C)C)c(OCCN(C)C)cc1C | -0.0726% [at 18.6 µM] | – |
| CCCCCCC | -0.0332% [at 95.7 µM] | – |
| O=C(O)[C@@H]1CSCN1 | -0.0298% [at 46 µM] | – |
| C=CC1CO1 (stereo not given) | -0.0008% [at 95.7 µM] | – |
| CCCOCCC | -0.0131% | – |
| Cc1cccc(C)c1NC(=O)CN1CCCCCC1 | 0.0205% [at 46 µM] | – |
| C=CC(C)(O)CC/C=C(\C)CCC=C(C)C (stereo not given) | – | inactive |
| C=Cc1ccccc1 | – | inactive |

| SMILES | fluorescence, % of fluorescent control | outcome |
| --- | --- | --- |
| CC1=C(CC(=O)O)c2cc(F)ccc2/C1=C\c1ccc(S(C)(=O)=O)cc1 | -0.0126% [at 46 µM] | – |
| Cc1ccsc1C(=CCCN1CCC[C@@H](C(=O)O)C1)c1sccc1C | -0.0671% [at 46 µM] | – |
| CCCN(CCC)C(=O)C(CCC(=O)O)NC(=O)c1ccccc1 (stereo not given) | -0.0112% [at 46 µM] | – |
| CC(C)NCC(O)COc1ccc(CCOCC2CC2)cc1 (stereo not given) | -0.0247% [at 46 µM] | – |
| COc1ccc2nc(NC(=O)Nc3ccccc3)sc2c1 | 0.0386% [at 46 µM] | – |
| CN1CCN(C2=Nc3cc(F)ccc3Cc3ccccc32)CC1 | -0.13% [at 46 µM] | – |
| CC(C)(C)c1ccc(OC(=O)c2ccccc2O)cc1 | 0.0796% | – |
| CCC(=O)Nc1ccc(O)cc1 | 0.0279% [at 46 µM] | – |
| C=CCCC=C | 0.01% [at 95.7 µM] | – |
| Cc1c(C(=O)NCCO)[n+](=O)c2ccccc2n1[O-] | 0.0318% [at 46 µM] | – |
| CC(CNC1CCCCC1)OC(=O)c1ccccc1 (stereo not given) | -0.0346% [at 18.6 µM] | – |
| OCCN(CCO)c1ccccc1 | 0.187% | – |
| CCCCCCCCCC/C=C/C#N | 0.0615% | – |
| Nc1ccc2ccccc2c1S(=O)(=O)O | 0.0233% [at 95.7 µM] | – |
| CN1[C@@H]2CC[C@H]1CC(OC(=O)c1c[nH]c3ccccc13)C2 (stereo not given in full) | -0.0061% [at 46 µM] | – |
| C1CCOC1 | 0.0194% [at 95.7 µM] | – |
| NC/C=C/C(=O)O | -0.0271% [at 46 µM] | – |
| CC1(C)C(=O)N(Cl)C(=O)N1Br | -0.136% | – |
| CC1(C)O[C@@H]2C[C@H]3[C@@H]4CCC5=CC(=O)CC[C@]5(C)[C@@]4(F)[C@@H](O)C[C@]3(C)[C@]2(C(=O)CCl)O1 | 0.0173% [at 18.6 µM] | – |
| NCCCN1CCN(CCCN)CC1 | 0.206% | – |
